Experiment [1] is described as follows: ACEA_ER_AUC_viability: ACEA Biosciences xCELLigence Real-Time Cell Analysis on Estrogen Receptor Agonism for Viability (AID 2283782).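 Note: hit means loss of impedance signal meaning reduced cell growth or viability.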 Put shortly: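 Continuous-exposure impedance cell analysis uses T-47D cells in charcoal-stripped serum, eight 1:4 dilutions topping at 100 uM final, biological duplicate. Area under the growth curve at 80 h is fitted against DMSO baseline.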

Experiment [2] addresses AR (gene 367) (UniProt P10275). Put plainly: ACEA_AR_antagonist_80hr: ACEA Biosciences xCELLigence Real-Time Cell Analysis on Androgen Receptor Antagonism for Proliferation (AID 2283787).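 Note: 22Rv1 human prostate cancer cells with growth followed by electrical impedance; hits lower the impedance growth signal relative to DMSO.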 Put shortly:
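Using 22Rv1 cells held in assay medium, we dosed compounds (100 uM maximum final, 1:4 serial, eight points, 0.5% DMSO at top) and recorded cell-electrode impedance; the 80 hr timepoint was analyzed against DMSO.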

Experiment [3] concerns the target AR (gene 367) (UniProt P10275). Nature of the experiment: ACEA_AR_agonist_80hr: ACEA Biosciences xCELLigence Real-Time Cell Analysis on Androgen Receptor Agonism for Proliferation (AID 2283783).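 Note: hits increase impedance growth signal above DMSO baseline.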 Put shortly: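 Real-time cell-growth kinetics were recorded by electrode impedance in 22Rv1 cells exposed to test chemicals up to 100 uM final; the 80 h timepoint served as the readout, fitted upward relative to DMSO controls, in biological duplicate.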

Inconclusive results are not listed. Active and inactive are the calls of the source. Rule for the calls: active = hit-call score of the fitted dose curve at least 0.9, where 1 is the maximum; inconclusive = response in the unintended direction; inactive = score below 0.9.

The results in this text go back to PubChem BioAssay (EPA / NIEHS).

AR (gene 367), sequence (P10275 whole entry, looked up): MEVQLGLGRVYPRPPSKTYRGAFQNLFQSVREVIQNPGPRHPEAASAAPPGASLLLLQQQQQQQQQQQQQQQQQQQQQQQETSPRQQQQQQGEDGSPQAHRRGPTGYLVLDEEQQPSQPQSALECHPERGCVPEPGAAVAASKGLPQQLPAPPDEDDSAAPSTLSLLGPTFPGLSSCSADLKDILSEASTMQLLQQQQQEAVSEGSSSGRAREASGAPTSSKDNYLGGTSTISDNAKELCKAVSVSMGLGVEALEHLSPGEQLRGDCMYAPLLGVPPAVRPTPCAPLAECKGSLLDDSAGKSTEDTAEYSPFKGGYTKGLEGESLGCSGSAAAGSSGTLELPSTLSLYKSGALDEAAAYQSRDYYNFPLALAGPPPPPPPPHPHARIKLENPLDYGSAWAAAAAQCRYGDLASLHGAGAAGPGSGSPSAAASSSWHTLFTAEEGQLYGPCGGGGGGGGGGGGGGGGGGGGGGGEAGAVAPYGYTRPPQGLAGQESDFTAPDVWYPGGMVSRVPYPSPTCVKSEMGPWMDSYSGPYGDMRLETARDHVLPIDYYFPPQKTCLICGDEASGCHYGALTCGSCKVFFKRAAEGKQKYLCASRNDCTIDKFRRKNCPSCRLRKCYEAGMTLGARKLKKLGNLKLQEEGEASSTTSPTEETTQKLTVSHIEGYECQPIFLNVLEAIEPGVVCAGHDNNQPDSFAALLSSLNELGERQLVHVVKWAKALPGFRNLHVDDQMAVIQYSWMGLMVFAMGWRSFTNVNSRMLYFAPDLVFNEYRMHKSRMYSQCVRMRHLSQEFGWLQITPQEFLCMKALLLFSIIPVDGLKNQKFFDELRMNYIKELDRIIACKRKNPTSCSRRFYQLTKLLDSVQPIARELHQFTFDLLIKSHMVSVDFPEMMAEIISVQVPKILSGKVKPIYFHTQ

One may read the AC50 as the concentration at which the activity in the assay is half-maximal. With `C=CCCC(=O)/C=C/C1C(C)=CCCC1(C)C` (configuration not stated), the AC50 in experiment [1] was 68.8 µM (active).

On to `CN(C)C(=O)Nc1ccc(Oc2ccc(Cl)cc2)cc1`, for which, in experiment [1], the compound was classed as inactive.

On to `C=C(C)C1CC=C(C)C(=O)C1` (configuration not stated), for which the AC50 in experiment [1] is 68.2 µM (active).

For the compound `COC(CC(C)CCCC(C)(C)O)OC` (configuration not stated), the outcome in experiment [1] was inactive.

As to `CC1(C)C2=CCCC(C)(C)[C@]23CC[C@H]1C3`, in experiment [1], the AC50 was 78.4 µM (active).

Take `CCOCCOCCOCC`: in experiment [1], the result was inactive.

For the compound `CCCCCCCCCCCCCCCC(=O)OC/C=C(C)/C=C/C=C(C)/C=C/C1=C(C)CCCC1(C)C`, the AC50 in experiment [1] is 40 µM (active).

For the compound `COc1ccccc1N=Nc1c(S(=O)(=O)O)cc2cc(S(=O)(=O)O)cc(NC(C)=O)c2c1O`, the compound was called inactive in experiment [1].

As to `COc1ccc(N)c([N+](=O)[O-])c1`, the compound was classed as inactive in experiment [1].

Consider `C[C@H]1C[C@@H](O)CC(C)(C)C1`, for which the AC50 in experiment [1] is 50 µM (active).

`CCCCCc1ccco1`: the AC50 in experiment [1] was 35 µM (active).

As to `C=C(C#N)C(=O)OCC`, the AC50 in experiment [1] is 78.9 µM (active).

For `OC[C@H]1O[C@@H]2O[C@H]3[C@H](O)[C@@H](O)[C@@H](O[C@H]4[C@H](O)[C@@H](O)[C@@H](O[C@H]5[C@H](O)[C@@H](O)[C@@H](O[C@H]6[C@H](O)[C@@H](O)[C@@H](O[C@H]7[C@H](O)[C@@H](O)[C@@H](O[C@H]8[C@H](O)[C@@H](O)[C@@H](O[C@H]9[C@H](O)[C@@H](O)[C@@H](O[C@H]1[C@H](O)[C@H]2O)O[C@@H]9CO)O[C@@H]8CO)O[C@@H]7CO)O[C@@H]6CO)O[C@@H]5CO)O[C@@H]4CO)O[C@@H]3CO`, the result in experiment [1] was inactive.

For the compound `CCCCCC(=O)CC`, the call in experiment [1] was inactive.

Take `CC(C)(C)c1ccc(C(=O)O)cc1`: in experiment [1], the AC50 was 50 µM (active).

`Cc1ccc(OC(=O)c2ccccc2O)cc1`: in experiment [1], the AC50 is 50 µM (active).

Consider `CCCCCCC(=O)c1ccccc1`, for which the compound was called inactive in experiment [1].

As for `C1=CC2C3C=CC(C3)C2C1` (configuration not stated), the result in experiment [1] was inactive.

For the compound `O=C(Nc1ccc2c(O)c(N=Nc3ccc(N=Nc4ccc(S(=O)(=O)O)cc4)cc3)c(S(=O)(=O)O)cc2c1)c1ccccc1`, the result in experiment [1] was inactive.

For the compound `CCCCCCCCCCCCCC(=O)OCC(O)CO` (configuration not stated), the AC50 in experiment [1] was 81.6 µM (active). Moreover, in the experiment with AR (gene 367) [2], the result was inactive.

For the compound `Cc1ccc(S(=O)(=O)Oc2ccc(N=Nc3ccc(-c4ccc(N=Nc5c(O)ccc6cc(S(=O)(=O)O)cc(S(=O)(=O)O)c56)c(C)c4)cc3C)cc2)cc1`, the compound was classed as inactive in experiment [1]. In addition, the AC50 with AR (gene 367) [2] is 5.11 µM (active).

Turning to `CC1CCC(C(C)C)C(O)C1` (configuration not stated), the compound was classed as inactive (in experiment [1]; with AR (gene 367) [3]; in the experiment with AR (gene 367) [2]).

On to `CCCC[P+](CCCC)(CCCC)CCCC`, for which the AC50 in experiment [1] is 91.7 µM (active).
